Compound activity from PubChem BioAssay.
Rows were chosen to be rich in hits. Some 5.4% of all compounds tested hit in one or more screens of this group.
A3A deaminase: blocks human APOBEC3A ssDNA deamination; P31941; recombinant A3A, FAM/TAMRA ssDNA deamination fluorescence; inhibition, % at 20 µM; 0.41% of 330,000 active;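 active = at least 40% inhibition at 20 µM here, with at most 30% in a related deaminase screen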;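 also: plate controls were A3A with DMSO for no effect and wells lacking A3A enzyme for full effect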
ALR H2O2 inh: blocks human ALR sulfhydryl oxidase activity | purified ALR, DTT oxidation, H2O2 HRP-luminol luminescence | inhibition, % (concentration not given with the values) | 3.8% of 290,000 active;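 active = mean replicate inhibition above about 79%, with every replicate also reaching it, limit read from the data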
A3G deaminase: blocks human APOBEC3G single-stranded DNA deamination; recombinant A3G, ssDNA deamination FAM/TAMRA fluorescence; inhibition, % at 20 µM; 0.28% of 330,000 active;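 active = inhibition of at least 40% at 20 µM, with no more than 30% in the related APOBEC3A deaminase screen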;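 also: plate controls were DMSO wells with A3G for no effect and wells lacking A3G enzyme for full effect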
aDG glyco up: increases alpha dystroglycan glycosylation | 0.22% of 360,000 active | AID 624168 | activation, % at 10 µM | Pro5-aDG cells, alpha-DG glycosylation AlphaScreen (IIH6); 0% Pro5, 100% B10-LARGE cell signal;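 active = activation of at least 8% versus controls, or a plate z-score of at least 8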;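 also: Pro5 are CHO cells carrying HIG-tagged alpha-DG that lacks glycosylation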
PHOSPHO1 block: blocks human PHOSPHO1 phosphatase activity. inhibition, % at 13.3 µM. 1.1% of 290,000 active. recombinant PHOSPHO1, absorbance phosphatase assay. Q8TCT1; in the data active = inhibition above about 60%
Target sequence (Q8TCT1 whole entry, looked up): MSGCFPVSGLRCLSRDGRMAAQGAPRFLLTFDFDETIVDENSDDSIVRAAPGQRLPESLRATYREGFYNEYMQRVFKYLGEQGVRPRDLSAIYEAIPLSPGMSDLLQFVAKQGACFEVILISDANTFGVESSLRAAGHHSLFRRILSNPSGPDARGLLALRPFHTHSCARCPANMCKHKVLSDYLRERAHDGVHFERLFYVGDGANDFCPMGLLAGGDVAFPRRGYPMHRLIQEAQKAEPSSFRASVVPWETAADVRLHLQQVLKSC
rCAG binder: r(CAG) repeat RNA binding. TO-PRO-1 dye displacement fluorescence. inhibition, % at 3 µM. 1.3% of 370,000 active;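 active = inhibition above the plate cutoff, the mean of all test compounds on that plate plus 3 SD, cut at about 35% in these data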;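 also: 0% = DMSO alone and 100% = 100 µM mitoxantrone as full dye displacement; higher means more dye released from RNA so lower well fluorescence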
APOBEC3A confirm: APOBEC3A (human) deaminase inhibition, confirmed; inhibition, % at 20 µM; 63% of 1,400 active; shares compounds with A3A deaminase; recombinant A3A, ssDNA deaminase UDG fluorescence assay;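 active = inhibition reaching a set limit, 80% of the first screen's cutoff, at 20 µM in any replicate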;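 also: plate controls were DMSO wells with A3A for no effect and wells lacking A3A enzyme for full effect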
UDG A3A counter: counter-screen for APOBEC3A inhibitors: UDG. shares compounds with A3A deaminase. UDG counterscreen, FAM/TAMRA uracil oligo fluorescence. inhibition, % at 20 µM. 1,000 tested, under 10 active; call rule not given here
Active calls of the source: *; · = not tested or not shown.

SMILES	A3A deaminase	ALR H2O2 inh	A3G deaminase	aDG glyco up	PHOSPHO1 block	rCAG binder	APOBEC3A confirm	UDG A3A counter
O=C1CCC(=O)N1c1ccc(CSc2nc3ccccc3[nH]2)cc1	-1	99*	-7	0	35	0	·	·
Cc1cc(C)n2c(SCC(=O)Nc3cc(S(=O)(=O)N(C)C)ccc3C)nnc2n1	40*	·	3	0	·	3	23	·
C=CCOc1ccc(C(=O)Nc2ccccc2C(=O)NCc2cccnc2)cc1	43*	1	5	0	32	2	34*	-1
CC[N+](CC)(CC)CCOc1ccc(/C=C/c2ccccc2)cc1	49*	·	11	0	·	8	76*	-2
O=C(NCc1ccco1)c1nc(-c2ccc(F)cc2)no1	40*	4	-9	0	23	-7	-3	-2
Cc1cccc(C(=O)Nc2nnc(SCC(=O)Nc3ccc4c(c3)oc3ccccc34)s2)c1	81*	-20	14	0	5	3	84*	-2
C/C(=N\OCC(=O)N/N=C/c1ccc(C)cc1O)c1cccs1	51*	9	-7	0	45	4	-3	1
O=C(CCN1C(=O)COc2ccccc21)NCc1ccco1	64*	-1	-1	2	29	0	7	5
COCCCNC(=O)C[C@H]1C(=O)N(Cc2ccc(OC)cc2)C2=CCCCC[C@@]21C(=O)OC	·	·	·	·	·	-2	·	·
N/C(=N/S(=O)(=O)c1ccccc1)c1cccc([N+](=O)[O-])c1	45*	-6	-7	0	-22	0	0	0
CC(C)C1C(=O)N(Cc2cn(CCC3OCCCO3)nn2)CCS(=O)(=O)N1Cc1ccc(-c2ccc(Cl)c(Cl)c2)cc1 (configuration not stated)	·	·	·	0	·	16	·	·
CC(=O)NC(CC(=O)NC1CCCCCC1)c1ccccc1 (configuration not stated)	45*	-3	-4	0	-17	0	32*	-2
CN1CCCCC(NC(=O)C2CCCCC2)C1=O (configuration not stated)	·	·	·	·	·	2	·	·
Oc1ccccc1/C=N/[n+]1ccccc1	69*	-22	15	0	15	0	66*	-1
O=C1C2C(C(=O)N1/N=C/c1cc([N+](=O)[O-])c(O)cc1O)C1C=CC2C12CC2 (configuration not stated)	78*	0	19	0	8	15	74*	-2
COC(=O)[C@]12C[C@H](CC(=O)NCc3cccc4ccccc34)C(=O)N(Cc3ccco3)C1=C[C@H](C1CCCC1)O[C@@H]2C	·	·	·	·	·	4	·	·
Cc1c(NC(=O)c2ncn[nH]2)cccc1-c1nc2ccccc2s1	75*	9	25	0	6	4	72*	3
C[C@H](CO)N1C[C@H](C)[C@@H](CN(C)C(=O)Nc2ccc(C(C)(C)C)cc2)OCc2cnnn2CCCC1=O	·	·	·	0	·	-1	·	·
Cc1ccc2nc(SCC(=O)NCc3ccco3)c(C#N)cc2c1	0	48	-4	0	28	6	·	·
O=C(CNC(=O)OCc1ccccc1)Nc1ccc(F)cc1	67*	0	20	0	·	5	70*	1
CCOC(=O)N1CCN(C(=O)C[C@H]2C[C@@]3(C(=O)OC)C(=C[C@H](C(C)C)O[C@@H]3C3CC3)N(Cc3ccccc3)C2=O)CC1	·	·	·	·	·	1	·	·
Cc1ccc(OCc2nnc(SCC(=O)Nc3ccccc3-c3ccccc3)n2Cc2ccco2)cc1	·	·	·	·	·	5	·	·
S=C(NCCCN1CCOCC1)Nc1ccc(N2CCOCC2)cc1	-2	·	-7	0	-13	-2	·	·
COC(=O)[C@]12C[C@H](CC(=O)N3CCCCC3)C(=O)N(Cc3ccccc3)C1=C[C@H](C1CCCC1)O[C@@H]2C	·	·	·	·	·	1	·	·
Cc1nc(N2C(=O)C(=O)/C(=C(/O)c3ccccc3)C2c2ccco2)sc1C (configuration not stated)	6	0	5	0	-9	19	·	·
CC(=O)Nc1cc(-c2ccccc2)ccc1O	47*	99*	16	0	90*	1	60*	-3
